Bioassay records: PubChem BioAssay, National Center for Advancing Translational Sciences (NCATS)
Only some compounds are listed: those with a hit (about 10% of all), similar ones and a draw of the others.
KB-3-1 cytotox: kills parental KB-3-1 adenocarcinoma cells; KB-3-1 viability, CellTiter-Glo ATP luminescence, 72 h; Potency, µM (highest dose often 46.1 µM), hits mostly cytotoxic; 400,000 tested, 1.4% active; AID 1347075; further: on the % scale 0 is the no-effect control and ±100 the full control effect; nearly all actives have a fitted effect of over 60% in size
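Cytotoxicity measured as CellTiter-Glo luminescence after 72 h at 37 C. Compound titrations were pinned onto drug-naive KB-3-1 parental adenocarcinoma cells grown in DMEM with 10% FBS, and normalized data fitted to concentration-response curves.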
SW480 rereplic: DNA re-replication induction in SW480 cells | SW480 DNA re-replication, Hoechst DNA content imaging, 48 h | Potency, µM (series often up to 46.1 µM), inactives show at the highest dose re-replication activation, usual class: activators | 340,000 tested, 1.8% active; further: % of control where 0% means no effect; nearly all actives have a fitted effect of over 55% in size
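Image-based DNA-content assay: after two days of treatment, nuclei were labelled with the DNA dye Hoechst and imaged, and hits were compounds raising the count of nuclei showing high fluorescence intensity.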
KB-V1 cytotox: kills drug-selected multidrug resistant KB-V1 cells | KB-V1 MDR cells viability, CellTiter-Glo, 72 h | AID 1347076 | 400,000 tested, 3.4% active | Potency, µM (doses to about 46.1 µM), hits mostly cytotoxic; further: on the % scale 0 is the no-effect control and ±100 the full control effect; nearly all actives have a fitted effect of over 60% in size
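Readout: CellTiter-Glo luminescence, 10 min after addition. Cells: KB-V1 MDR subline, 72 h at 37 degrees C with compound. Analysis: corrected, normalized data fitted to concentration-effect curves.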
RORgamma inh: ROR gamma (mouse) transcription inhibition. P51450. Drosophila S2 Gal4-RORgamma UAS-luciferase reporter, 20 h. Potency, µM (highest dose often 53.6 µM), for inactives: at the top dose activity change, negative = inhibition, hits mostly inhibitors. 310,000 tested, 5.4% active. AID 2551; further: on the % scale 0 is the no-effect control and ±100 the full control effect; nearly all actives have a fitted effect of over 60% in size
Target sequence (P51450 whole entry, looked up, the tested form may be a part): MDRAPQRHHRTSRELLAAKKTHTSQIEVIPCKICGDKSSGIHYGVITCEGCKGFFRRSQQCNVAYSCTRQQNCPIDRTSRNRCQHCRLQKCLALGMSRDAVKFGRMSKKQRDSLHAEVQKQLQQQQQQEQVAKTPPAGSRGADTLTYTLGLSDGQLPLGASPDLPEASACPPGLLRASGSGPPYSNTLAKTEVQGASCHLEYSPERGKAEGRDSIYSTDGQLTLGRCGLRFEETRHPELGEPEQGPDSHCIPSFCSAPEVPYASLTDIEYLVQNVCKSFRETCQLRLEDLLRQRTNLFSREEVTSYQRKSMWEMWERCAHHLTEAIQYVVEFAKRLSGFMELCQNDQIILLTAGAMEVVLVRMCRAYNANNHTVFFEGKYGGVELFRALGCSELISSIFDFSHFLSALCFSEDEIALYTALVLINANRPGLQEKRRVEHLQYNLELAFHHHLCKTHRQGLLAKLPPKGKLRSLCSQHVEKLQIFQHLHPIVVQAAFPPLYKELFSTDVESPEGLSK
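Read-out: Photinus luciferase luminescence; inhibitors lower reporter signal. Insect Schneider cells with Gal4-ROR gamma fusion under metallothionein promoter, UAS reporter; 700 uM final copper sulfate induction, 20 hr, ambient temperature.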
MCF10A rereplic: DNA re-replication induction in MCF 10a cells. MCF 10A DNA re-replication, Hoechst nuclear intensity, 48 h. Potency, µM (titrated, usually from 46.1 µM), for inactives: at the top dose activity, positive = re-replication, actives largely listed as activators. 350,000 tested, 2.9% active; further: % of control where 0% means no effect; nearly all actives have a fitted effect of over 50% in size
VP16 counter: counter-screen for ROR gamma inhibitors: Gal4-VP16 reporter. Drosophila S2 Gal4-VP16 UAS-luciferase, luminescence, 20 h. Potency, µM (doses to about 53.6 µM), for inactives: at the highest dose activity, negative = inhibition, usual class: inhibitors. 310,000 tested, 3.5% active. AID 2546;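 further: Gal4-VP16 expression switched on by copper sulfate through the metallothionein promoter; on the % scale 0 is the no-effect control and ±100 the full control effect; nearly all actives have a fitted effect of over 50% in size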
* = called active by the depositor; i = inactive; u = inconclusive; x = not tested or not shown; [ ] = remark or other dose. The call rests on the fitted dose curve; in most records, active means well fitted curve in the direction sought with a large enough effect; inconclusive means small, poorly fitted or top-dose-only effect, or another doubt; inactive means no such curve, though single readings can be large; an effect the other way counts as inactive or inconclusive. Potency means the concentration at half of the fitted maximal effect.

SMILES	KB-3-1 cytotox	SW480 rereplic	KB-V1 cytotox	RORgamma inh	MCF10A rereplic	VP16 counter
CCOc1ccc(N2C(=O)CC(Sc3n[nH]c(-c4ccccc4)n3)C2=O)cc1 (stereo unspecified)	i	3%	i	u	-7%	u
CCCCC(CC)Cn1c(Oc2ccccc2)nc2c1c(=O)n(C)c(=O)n2C (stereo unspecified)	i	x	i	x	x	x
Cc1ccc(C)c(N2CCN(C(=O)CN3C(=O)COc4ccc(S(=O)(=O)N5CCCC5)cc43)CC2)c1	i	x	u	x	x	x
CCCC(=O)c1ccc(N2CCN(C(=O)c3ccc(Br)cc3)CC2)c(F)c1	i	0%	i	-26%	7%	u
CCOC(=O)NNc1ccc2nonc2c1[N+](=O)[O-]	u	23µM*	i	-35%	12%	u
COc1cc(C(=O)Nc2nc3ccccc3s2)ccc1OCc1c(C)noc1C	u	16µM*	i	u	u	-3%
O=C(OCC(=O)N1CCCC1)c1c[nH]c2ccccc12	i	-3%	i	x	-6%	x
O=C(N/N=C/c1cc([N+](=O)[O-])ccc1O)c1cc(-c2ccccc2)nc2ccccc12	u	u	i	3.2µM*	u	4µM*
O=C(C[C@@H]1C=C[C@H](NC(=O)Cc2ccccn2)[C@@H](CO)O1)NCCc1ccccc1	u	x	i	x	x	x
N#C/C(=C/c1ccc(N2CCOCC2)o1)c1ccc(Cl)cc1	i	-8%	u	u	-7%	10µM*
C/C(=N\NC(=O)C1CC1)c1ccccc1Br	i	3%	i	u	2%	10µM*
COc1ccc(Oc2ncc3nc(-c4cccs4)c(=O)n(CCC#N)c3n2)cc1	x	x	x	-12%	x	-1%
COc1cc(CN(C(=O)COc2ccccc2Cl)c2ccccn2)cc(OC)c1OC	i	x	i	x	x	x
COc1ccc(Cl)cc1C(=O)NCC(c1ccco1)N1CCCC1 (stereo unspecified)	i	-4%	9.2µM*	4%	9%	3%
COc1ccc(OC)c(NC(=O)Cc2c(C(=O)O)n(C)c3ccc(C)cc23)c1	i	x	i	x	x	x
O=C(Nc1ccc(Oc2c(F)c(F)c(F)c(F)c2F)cc1)OC1CCN2Cc3ccccc3N=C12 (stereo unspecified)	8.2µM*	13µM*	u	0.71µM*	13µM*	u
O=C(NCC(c1ccco1)N1CCN(c2ccc(F)cc2)CC1)C(=O)NC1CCCC1 (stereo unspecified)	i	-40%	i	x	2%	x
CN(C)NC(=S)Nc1cccc(C(F)(F)F)c1	i	16%	i	1µM*	-8%	5.6µM*
CC1CCC/C=C/C(=O)c2c(O)cc(O)cc2CC(=O)O1 (stereo unspecified)	10µM*	u	u	u	1µM*	22µM*
Cc1ccccc1-c1nc(-c2ccc(NC(=O)c3ccc4c(c3)OCO4)cc2)no1	u	9%	u	23%	u	u
CC(=O)N1CC=CC1(C)C(=O)NCC1CC1 (stereo unspecified)	x	x	x	7%	x	17%
O=C(CCCCC(=O)NN=Cc1ccccc1O)NN=Cc1ccccc1O	u	1.5µM*	i	x	u	x
CNC(=S)Nc1cc(Cl)ccc1Oc1ccccc1	i	-3%	i	14µM*	8%	u
COc1ccc(Br)cc1C(C[N+](=O)[O-])c1c(N)n(C)c(=O)n(C)c1=O (stereo unspecified)	u	3%	u	u	u	u
Oc1c(C=Nc2cccc3cccnc23)sc2ccccc12	x	x	x	1.8µM*	x	1.4µM*
SMILES	KB-3-1 cytotox	SW480 rereplic	KB-V1 cytotox	RORgamma inh	MCF10A rereplic	VP16 counter
Cc1cc(NC(=O)c2ccc(Cl)cc2Cl)n(-c2ccccc2)n1	i	-39%	i	x	-4%	x
CCN(CC(=O)Nc1cccc(S(=O)(=O)N2CCCC2)c1)CC(=O)Nc1ccccc1OC	i	5%	u	11µM*	25%	-3%
COc1ccccc1/C=C/C=N\N1CCN(Cc2ccccc2Cl)CC1	i	5%	16µM*	u	u	u
CC(C)CCC[C@](C)(O)c1ccc(C(=O)O)cc1O	i	x	u	x	x	x
CC(=O)N1CCCc2cc(S(=O)(=O)N(C)CC(=O)Nc3cccc(C)c3C)ccc21	i	x	i	x	x	x
CCCNC(=O)Cn1nc(-c2ccc(C)c(C)c2)c2cnc3ccc(OC)cc3c21	i	x	i	x	x	x
CCOCCCNC(=O)c1cc(=O)[nH]c2ccc(S(=O)(=O)N3CCCC3)cc12	i	x	i	x	x	x
CC(=O)c1c(C)[nH]c(C(=O)COC(=O)CCCOc2ccccc2)c1C	i	5%	i	14%	-9%	3%
O=C1CCC/C(=N\NC(=O)c2ccc(COc3ccccc3-c3ccccc3)cc2)C1	i	100%	i	u	9.2µM*	3%
NC(=S)N=Nc1c(O)n(CCCl)c2ccc(Br)cc12	u	-6%	u	0.79µM*	u	3.5µM*
COC(CNC(=O)c1ccc2c(=O)n(Cc3ccc(Cl)cc3)c(=S)[nH]c2c1)OC	i	2%	i	u	1%	-29%
Cc1nc2ccccc2n1CSc1ccccc1	i	11%	i	14µM*	13%	-29%
Cc1ccccc1NS(=O)(=O)c1ccc(Br)s1	i	x	u	x	x	x
Cc1ccc(F)c(N=Cc2c(O)c3ccccc3oc2=O)c1	i	-8%	i	-18%	-5%	7%
N#Cc1ccc2c(c1)C[C@]1(CCCCN3C(=O)c4ccccc4C3=O)Oc3cc(-c4ccccc4)oc(=O)c3[C@H]2O1	x	x	x	2%[10 µM]	x	-8%[10 µM]
COc1cc2[nH]c(=S)n(C3CCCC3)c(=O)c2cc1OC	i	-1%	u	4.5µM*	u	2.8µM*
Cc1cc(Cl)ccc1OCC(=O)Nc1ccccc1C(=O)N1CCOCC1	u	-4%	u	0%	2%	-2%
COc1cccc(Cn2c(=O)n(-c3ccc(C)c(F)c3)c(=O)c3sc4ccccc4c32)c1	i	x	i	x	x	x
Cc1cc(C(=O)COc2ccccc2Cl)c(C)n1-c1ccc2c(c1)OCO2	18µM*	u	13µM*	2%	u	u
O=C(NCC(c1cccnc1)N1CCc2ccccc2C1)C(=O)Nc1ccc(F)cc1F (stereo unspecified)	i	x	i	x	x	x
CCN(CC)S(=O)(=O)c1nnc(NC(=O)c2ccc(Br)cc2)s1	u	x	i	x	x	x
CCc1c(O)nc(SCC(=O)Nc2ccccc2)n(-c2ccccc2C)c1=O	i	x	i	x	x	x
CC(=O)N1CCc2c(sc3c2c(=O)n(-c2ccccc2)c(=O)n3CC(=O)c2ccc(F)cc2)C1	i	x	i	x	x	x
